In PubChem BioAssay AID2563 (Broad Institute, 2010):
The campaign covered roughly 290,000 compounds. About 800 (0.28%) were called active.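 The calls were made as follows: active = fall in fluorescence gain of 50% or more versus controls, with final raw signal at or below 3038400; inconclusive = same 50% fall but final raw signal above 3038400; inactive = fall in fluorescence gain under 50%.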 The entries come from a sample that favours actives as a whole.

molecular target: CAAX prenyl protease 2 (Saccharomyces cerevisiae (strain ATCC 204508 / S288c)) (UniProt Q03530); test: blockers of Rce1 CaaX peptide cleavage – biochemical, fluorescence, cell-free homogeneous, primary screen (AID 2563); conditions: yeast membranes, quenched prenylated peptide cleavage fluorescence
Sequence (Q03530 whole entry, looked up): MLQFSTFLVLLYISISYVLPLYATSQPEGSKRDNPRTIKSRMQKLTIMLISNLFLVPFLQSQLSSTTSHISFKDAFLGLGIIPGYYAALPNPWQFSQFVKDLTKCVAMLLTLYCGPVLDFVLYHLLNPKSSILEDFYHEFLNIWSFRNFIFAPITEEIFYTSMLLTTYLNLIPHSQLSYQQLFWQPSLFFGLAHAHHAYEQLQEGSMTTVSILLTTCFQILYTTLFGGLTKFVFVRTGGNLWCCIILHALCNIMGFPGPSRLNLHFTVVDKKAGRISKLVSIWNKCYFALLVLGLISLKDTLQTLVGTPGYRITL

Question: How did the outcome turn out when `CCOC(=O)c1c(C)oc2cc(Sc3ccccc3)c(O)c(O)c12` was run?
Answer: inactive

Question: Which outcome does the source give for `O=C1CCCC(O)=C1N=Nc1ccc(S(=O)(=O)N2CCOCC2)cc1` here?
Answer: inactive

Question: For `O=C1CCCC(O)=C1N=Nc1ccc2ncsc2c1`, which outcome is on record?
Answer: active

Question: Which outcome does the source give for `COc1ccc(C(=O)N(Cc2ccccc2)c2ccc(C)cc2)cc1S(=O)(=O)N1CCOCC1` here?
Answer: inactive

Question: How did the outcome turn out when `CC1CC(C)(C)CC2(C1)NC(=O)N(CC(=O)Nc1nccs1)C2=O` (centres undefined) was run?
Answer: inactive

Question: How did the outcome turn out when `COc1ccc(-c2cn3ccc(C)cc3n2)cc1` was run?
Answer: active

Question: `COc1ccc(-c2cn3ccsc3n2)cc1` was tested. Which outcome did it give?
Answer: inactive

Question: How did the outcome turn out when `CCN(CC)S(=O)(=O)c1ccc(-c2cn3ccc(C)cc3n2)cc1` was run?
Answer: inactive

Question: For `Cc1ccc(NC(=O)COC(=O)CNC(=O)c2ccc(Cl)cc2Cl)cc1S(=O)(=O)N1CCOCC1`, which outcome is on record?
Answer: inactive

Question: Which outcome does the source give for `C=CCc1ccccc1OCC(=O)N/N=C/c1ccccc1OCC` here?
Answer: inactive

Question: `O=C(COc1ccc(-n2cnnn2)cc1)Nc1ccccc1Cl` was tested. Which outcome did it give?
Answer: inactive

Question: `C=CCc1cccc(/C=N/NC(=O)COc2ccc(-n3cnnn3)cc2)c1O` was tested. Which outcome did it give?
Answer: active

Question: For `CC(C)CN(C(=O)Cn1c(=O)cnc2ccccc21)C1CCS(=O)(=O)C1` (centres undefined), which outcome is on record?
Answer: inactive

Question: How did the outcome turn out when `O=C(NCc1ccc(Cl)cc1)C(=O)NCC1CCCN1S(=O)(=O)c1cccs1` (centres undefined) was run?
Answer: inactive

Question: How did the outcome turn out when `CCCCN(C(=O)CCNC(=O)NC12CC3CC(CC(C3)C1)C2)c1c(N)n(CCCC)c(=O)[nH]c1=O` was run?
Answer: inactive

Question: `CC(=O)c1ccc(NC(=O)C2CCCN2S(=O)(=O)c2cccs2)cc1` (centres undefined) was tested. Which outcome did it give?
Answer: inactive

Question: How did the outcome turn out when `COc1ccc2c(c1)O/C(=C\c1ccccc1O)C2=O` was run?
Answer: inactive

Question: For `Cc1cc(=O)[nH]c(SCc2ccc(Cl)cc2)n1`, which outcome is on record?
Answer: inactive

Question: For `COc1ccc(OCc2cn3c(C)cc(C)nc3n2)cc1`, which outcome is on record?
Answer: inactive

Question: `Cc1cc(C)nc(SCc2cn3c(C)cc(C)nc3n2)n1` was tested. Which outcome did it give?
Answer: active

Question: How did the outcome turn out when `Cc1ccc2nc(SCc3cn4c(C)cc(C)nc4n3)[nH]c2c1` was run?
Answer: inactive

Question: With `CCc1cccc(C)c1NC(=O)COC(=O)CNC(=O)c1cccs1` as the molecule, how does the outcome read?
Answer: inactive

Question: How did the outcome turn out when `CCN(CC(=O)Nc1c(F)cccc1F)C(=O)c1ccc(S(=O)(=O)N2CCCCC2)cc1` was run?
Answer: inactive

Question: With `Cc1ccc(S(=O)(=O)N2CCCCC2)cc1C(=O)N(C)CC(=O)Nc1cccc(F)c1` as the molecule, how does the outcome read?
Answer: inactive

Question: `O=C(Nc1ccc(F)c([N+](=O)[O-])c1)C1CCCO1` (centres undefined) was tested. Which outcome did it give?
Answer: inactive

Question: `CS(=O)(=O)Nc1cccc(C2=NN(S(=O)(=O)c3ccccc3)C(c3cccs3)C2)c1` (centres undefined) was tested. Which outcome did it give?
Answer: inactive

Question: `CS(=O)(=O)Nc1ccc(C2=NN(S(C)(=O)=O)C(c3cccs3)C2)cc1` (centres undefined) was tested. Which outcome did it give?
Answer: active

Question: How did the outcome turn out when `Cc1ccc(C2CC(c3cccc(NS(C)(=O)=O)c3)=NN2S(C)(=O)=O)cc1` (centres undefined) was run?
Answer: inactive

Question: With `Cc1ccc(CN2CCN(c3ccccc3Cl)CC2)o1` as the molecule, how does the outcome read?
Answer: inactive
